Experimental data from PubChem BioAssay AID1159580 (chemical genetic matrix, 2015).
“And” between values parts separate entries of the source, which are not always exact repeats. Equal values may be shown once. Hit rate of the full screen: of about 5,500 compounds, about 2,000 (36%) were called active. Inconclusive results (about 18%) are left out. No stated cut-off is given here; in the data, active means normalized growth mostly below about 0.91 (no sharp cut-off); inconclusive means no clear call, values can overlap the other calls; inactive means mostly above about 0.92. The list shows a part of the results.

Test: chemical genetic growth profiling, strain panel (AID 1159580);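 further: tested at 20 µM; growth read once vehicle control cultures reached saturation at 30 °C; 1 = growth at the plate median or of vehicle wells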
Details: S. cerevisiae deletion strains, growth OD

Measured: normalized growth

C=C[C@@]1(C)CC(=O)[C@@]2(O)[C@](C)(O1)[C@@H](OC(C)=O)[C@@H](O)C1C(C)(C)CC[C@H](O)[C@@]12C (stereo partly specified)
inactive: locus YAL013W, strain DEP1, stronger effect = lower value 0.984 | locus YAL021C, strain ccr4, stronger effect = lower value 0.951 | locus YAL026C, strain drs2, stronger effect = lower value 0.978 | locus YAL030W, strain snc1, stronger effect = lower value 0.973 | locus YBL061C, strain skt5, stronger effect = lower value 0.984 | locus YBR009C, strain hhf1, stronger effect = lower value 1 | locus YBR021W, strain FUR4, stronger effect = lower value 1.01 | locus YBR023C, strain chs3, stronger effect = lower value 0.978 | locus YBR171W, strain sec66, stronger effect = lower value 0.992 | locus YBR229C, strain ROT2, stronger effect = lower value 0.947 | locus YBR231C, strain swc5, stronger effect = lower value 1.01 | locus YBR279W, strain paf1, stronger effect = lower value 0.974 | locus YCL011C, strain gbp2, stronger effect = lower value 0.954 | locus YCL016C, strain dcc1, stronger effect = lower value 0.956 | locus YCL029C, strain bik1, stronger effect = lower value 0.977 | locus YCL069W, strain vba3, stronger effect = lower value 0.983 | locus YCR088W, strain abp1, stronger effect = lower value 0.996 | locus YDL005C, strain med2, stronger effect = lower value 0.983 | locus YDL035C, strain GPR1, stronger effect = lower value 0.96 | locus YDL040C, strain nat1, stronger effect = lower value 0.986 | locus YDL074C, strain BRE1, stronger effect = lower value 0.999 | locus YDL101C, strain DUN1, stronger effect = lower value 0.988 | locus YDL134C, strain PPH21, stronger effect = lower value 0.981 | locus YDL185W, strain tfp1, stronger effect = lower value 0.986 | locus YDL192W, strain arf1, stronger effect = lower value 0.976 | locus YDR001C, strain nth1, stronger effect = lower value 0.976 | locus YDR069C, strain doa4, stronger effect = lower value 0.975 | locus YDR101C, strain arx1, stronger effect = lower value 0.986 | locus YDR137W, strain rgp1, stronger effect = lower value 0.989 | locus YDR150W, strain NUM1, stronger effect = lower value 0.972 | locus YDR159W, strain sac3, stronger effect = lower value 1.02 | locus YDR162C, strain NBP2, stronger effect = lower value 0.969 | locus YDR195W, strain ref2 1.02 | locus YDR297W, strain sur2, stronger effect = lower value 0.977 | locus YDR318W, strain mcm21, stronger effect = lower value 0.986 | locus YDR334W, strain swr1, stronger effect = lower value 0.972 | locus YDR335W, strain msn5, stronger effect = lower value 0.988 | locus YDR388W, stronger effect = lower value 0.988 | locus YDR392W, strain spt3, stronger effect = lower value 0.905 | locus YDR502C, strain sam2, stronger effect = lower value 0.965 | locus YEL003W, strain gim4, stronger effect = lower value 0.994 | locus YEL037C, strain rad23, stronger effect = lower value 0.997 | locus YEL061C, strain CIN8 (second series), stronger effect = lower value 0.992 | locus YEL061C, strain CIN8, stronger effect = lower value 0.983 | locus YER015W, strain faa2, stronger effect = lower value 0.993 | locus YER016W, strain bim1, stronger effect = lower value 0.963 | locus YER110C, stronger effect = lower value 0.976 | locus YER111C, strain swi4, stronger effect = lower value 1.01 | locus YER155C, strain BEM2 (second series), stronger effect = lower value 0.999 | locus YER155C, strain BEM2, stronger effect = lower value 1.01 | locus YER167W, strain BCK2, stronger effect = lower value 0.964 | locus YFR010W, strain ubp6, stronger effect = lower value 0.998 | locus YGL078C, strain dbp3, stronger effect = lower value 0.985 | locus YGL086W, strain mad1, stronger effect = lower value 0.984 | locus YGL167C, strain pmr1, stronger effect = lower value 0.99 | locus YGL173C, strain kem1, stronger effect = lower value 0.987 | locus YGL227W, strain vid30, stronger effect = lower value 0.985 | locus YGL240W, strain doc1, stronger effect = lower value 0.98 | locus YGL248W, strain PDE1, stronger effect = lower value 0.982 | locus YGL253W, strain hxk2, stronger effect = lower value 0.948 | locus YGR078C, strain PAC10, stronger effect = lower value 1.01 | locus YGR135W, strain pre9, stronger effect = lower value 0.985 | locus YGR229C, strain SMI1, stronger effect = lower value 0.998 | locus YGR252W, strain gcn5, stronger effect = lower value 1 | locus YHR013C, strain ard1, stronger effect = lower value 0.948 | locus YHR027C, strain rpn1, stronger effect = lower value 0.982 | locus YHR030C, strain SLT2, stronger effect = lower value 0.987 and 0.975 | locus YHR079C, strain IRE1 (second series), stronger effect = lower value 0.994 | locus YHR079C, strain IRE1, stronger effect = lower value 0.978 | locus YHR094C, strain hxt1, stronger effect = lower value 0.987 | locus YHR129C, strain ARP1, stronger effect = lower value 0.996 | locus YHR142W, strain chs7, stronger effect = lower value 0.955 | locus YHR200W, strain rpn10, stronger effect = lower value 0.989 | locus YIL066C, strain RNR3, stronger effect = lower value 0.979 | locus YIL073C, strain SPO22, stronger effect = lower value 0.945 | locus YIL125W, strain kgd1, stronger effect = lower value 0.983 | locus YIR030C, strain dcg1, stronger effect = lower value 0.979 | locus YJL092W, strain hpr5, stronger effect = lower value 0.974 | locus YJL095W, strain BCK1 (second series), stronger effect = lower value 0.978 | locus YJL095W, strain BCK1, stronger effect = lower value 1 and 0.973 | locus YJL115W, strain asf1, stronger effect = lower value 0.964 | locus YJL129C, strain trk1, stronger effect = lower value 0.954 | locus YJL134W, strain LCB3, stronger effect = lower value 0.984 | locus YJL154C, strain vps35, stronger effect = lower value 0.982 | locus YJL164C, strain tpk1, stronger effect = lower value 0.995 | locus YJL166W, strain qcr8, stronger effect = lower value 0.992 | locus YJL168C, strain set2, stronger effect = lower value 0.992 | locus YJL187C, strain SWE1 (second series), stronger effect = lower value 0.991 | locus YJL187C, strain SWE1, stronger effect = lower value 0.984 | locus YJR043C, strain POL32, stronger effect = lower value 1.01 | locus YJR066W, strain TOR1, stronger effect = lower value 0.927
